Measurements published in paper PMC7862700, “An all-to-all approach to the identification of sequence-specific readers for epigenetic DNA modifications on cytosine”.

Tests used:
Test in all cases: DAPPL (digital affinity profiling via proximity ligation, sequencing); 10 mM Tris-HCl pH 7.5, 50 mM NaCl, 1 mM DTT, 4% glycerol, room temperature, 30 min; GST-TFs on glutathione beads, 16-mer random dsDNA library, 0.1% formaldehyde crosslink after washing; high values mean tight binding
Conditions in all cases: protein: recombinant; tags: N-terminal GST; dsDNA, one strand shown
[1] = target: T1, FLI1 (Homo sapiens, UniProt Q01543 1-452)
T1 sequence: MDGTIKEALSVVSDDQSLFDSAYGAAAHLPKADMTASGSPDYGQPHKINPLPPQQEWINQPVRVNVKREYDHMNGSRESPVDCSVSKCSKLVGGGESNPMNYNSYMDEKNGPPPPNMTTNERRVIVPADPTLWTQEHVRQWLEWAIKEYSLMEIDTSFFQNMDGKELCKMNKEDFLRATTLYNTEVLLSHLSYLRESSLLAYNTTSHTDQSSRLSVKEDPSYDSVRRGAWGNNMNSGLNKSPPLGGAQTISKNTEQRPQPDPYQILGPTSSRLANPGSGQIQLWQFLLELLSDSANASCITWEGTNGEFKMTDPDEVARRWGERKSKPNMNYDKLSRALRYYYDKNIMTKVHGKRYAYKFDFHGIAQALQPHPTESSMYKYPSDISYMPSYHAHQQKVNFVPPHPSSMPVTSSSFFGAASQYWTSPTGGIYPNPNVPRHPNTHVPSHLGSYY
How it was run: (§1)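 Yeast served to express human transcription factors as GST fusions, which were then captured on glutathione beads and labelled with DNA barcodes. Pooled with a tag-only sample, they were incubated with 200 nmole of a 16-mer random double-stranded DNA library for 30 min at room temperature in Tris/NaCl/DTT/glycerol buffer, washed, crosslinked with 0.1% formaldehyde, ligated by proximity, amplified by PCR and sequenced. Dividing each hexamer's read frequency for a factor by its frequency for the tag-only sample gives the binding signal.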

[2] = target: T2, ELK1 (Homo sapiens, UniProt P19419 1-428)
T2 sequence: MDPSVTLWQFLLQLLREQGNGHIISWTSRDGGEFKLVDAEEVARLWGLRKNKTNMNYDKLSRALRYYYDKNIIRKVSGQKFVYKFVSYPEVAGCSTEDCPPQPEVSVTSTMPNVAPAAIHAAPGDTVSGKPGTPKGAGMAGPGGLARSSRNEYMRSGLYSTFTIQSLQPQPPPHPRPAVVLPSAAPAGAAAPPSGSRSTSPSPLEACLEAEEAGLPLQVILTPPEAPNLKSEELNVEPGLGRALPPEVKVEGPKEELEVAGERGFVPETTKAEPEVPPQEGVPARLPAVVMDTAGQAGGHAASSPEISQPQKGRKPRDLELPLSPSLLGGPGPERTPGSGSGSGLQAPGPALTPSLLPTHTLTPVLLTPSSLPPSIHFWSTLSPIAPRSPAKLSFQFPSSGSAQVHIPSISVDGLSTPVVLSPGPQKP
How it was run: as §1

[3] = target: T3, GABPA (Homo sapiens, UniProt Q06546 1-454)
T3 sequence: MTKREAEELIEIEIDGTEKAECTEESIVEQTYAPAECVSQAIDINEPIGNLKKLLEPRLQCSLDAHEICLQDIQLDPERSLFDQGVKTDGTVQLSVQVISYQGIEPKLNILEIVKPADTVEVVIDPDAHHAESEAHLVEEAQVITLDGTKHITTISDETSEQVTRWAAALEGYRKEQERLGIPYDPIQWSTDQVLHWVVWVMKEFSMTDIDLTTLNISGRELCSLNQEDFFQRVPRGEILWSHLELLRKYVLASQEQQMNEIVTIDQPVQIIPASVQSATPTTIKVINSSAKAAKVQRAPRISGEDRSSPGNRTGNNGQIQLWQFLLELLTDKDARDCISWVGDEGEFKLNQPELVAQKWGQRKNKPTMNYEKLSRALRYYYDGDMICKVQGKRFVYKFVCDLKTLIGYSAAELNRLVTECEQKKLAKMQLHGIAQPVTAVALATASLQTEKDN
How it was run: as §1

[4] = target: T4, ERG (Homo sapiens, UniProt P11308 1-479)
T4 sequence: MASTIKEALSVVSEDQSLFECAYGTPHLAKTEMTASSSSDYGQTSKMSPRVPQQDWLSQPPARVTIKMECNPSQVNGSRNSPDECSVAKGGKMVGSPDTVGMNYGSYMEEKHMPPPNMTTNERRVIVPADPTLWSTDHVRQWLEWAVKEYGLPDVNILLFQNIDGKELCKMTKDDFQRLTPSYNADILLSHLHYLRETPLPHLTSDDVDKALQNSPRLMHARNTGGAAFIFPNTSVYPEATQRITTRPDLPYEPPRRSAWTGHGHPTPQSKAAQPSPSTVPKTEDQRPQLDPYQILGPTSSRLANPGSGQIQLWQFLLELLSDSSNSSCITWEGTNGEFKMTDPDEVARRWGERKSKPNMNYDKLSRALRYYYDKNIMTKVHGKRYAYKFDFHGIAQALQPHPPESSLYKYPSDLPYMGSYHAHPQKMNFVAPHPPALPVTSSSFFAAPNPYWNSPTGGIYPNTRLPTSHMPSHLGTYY
How it was run: as §1

[5] = target: ELF1 (Homo sapiens, UniProt P32519 1-619)
How it was run: as §1

[6] = target: T5, EHF (Homo sapiens, UniProt Q9NZC4 1-300)
T5 sequence: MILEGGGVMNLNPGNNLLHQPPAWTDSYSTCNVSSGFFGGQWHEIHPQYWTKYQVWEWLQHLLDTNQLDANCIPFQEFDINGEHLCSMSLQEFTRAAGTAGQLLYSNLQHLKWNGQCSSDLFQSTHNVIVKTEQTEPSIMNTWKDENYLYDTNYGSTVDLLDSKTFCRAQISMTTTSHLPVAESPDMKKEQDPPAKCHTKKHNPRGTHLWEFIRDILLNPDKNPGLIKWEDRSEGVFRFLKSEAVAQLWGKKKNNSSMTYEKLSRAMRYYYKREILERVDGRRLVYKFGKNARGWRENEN
How it was run: as §1

[7] = target: SPI1 (Homo sapiens, UniProt P17947 1-270)
How it was run: as §1

[8] = target: SPIB (Homo sapiens, UniProt Q01892 1-262)
How it was run: as §1

[9] = target: T6, ELK3 (Homo sapiens, UniProt P41970 1-407)
T6 sequence: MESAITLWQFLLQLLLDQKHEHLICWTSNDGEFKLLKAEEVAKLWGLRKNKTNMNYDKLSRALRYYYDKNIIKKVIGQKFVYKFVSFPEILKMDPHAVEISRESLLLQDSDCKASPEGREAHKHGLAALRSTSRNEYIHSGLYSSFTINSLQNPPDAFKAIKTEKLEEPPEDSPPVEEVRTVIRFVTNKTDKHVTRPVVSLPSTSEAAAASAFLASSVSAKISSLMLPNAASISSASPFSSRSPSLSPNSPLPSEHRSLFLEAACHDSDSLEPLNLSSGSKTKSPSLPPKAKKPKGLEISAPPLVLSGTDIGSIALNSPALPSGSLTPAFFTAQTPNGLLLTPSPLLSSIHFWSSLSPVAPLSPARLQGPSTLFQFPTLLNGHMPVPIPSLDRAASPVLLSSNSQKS
How it was run: as §1

[10] = target: T7, FEV (Homo sapiens, UniProt Q99581 1-238)
T7 sequence: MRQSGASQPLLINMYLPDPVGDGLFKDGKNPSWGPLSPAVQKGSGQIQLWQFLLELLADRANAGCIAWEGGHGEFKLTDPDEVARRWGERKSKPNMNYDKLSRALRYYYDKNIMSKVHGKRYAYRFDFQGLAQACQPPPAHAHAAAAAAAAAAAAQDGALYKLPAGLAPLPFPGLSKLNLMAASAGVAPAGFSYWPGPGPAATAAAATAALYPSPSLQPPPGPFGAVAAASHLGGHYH
How it was run: as §1

[11] = target: ETV5 (Homo sapiens, UniProt P41161 1-510)
How it was run: as §1

[12] = target: T8, SPIC (Homo sapiens, UniProt Q8N5J4 1-248)
T8 sequence: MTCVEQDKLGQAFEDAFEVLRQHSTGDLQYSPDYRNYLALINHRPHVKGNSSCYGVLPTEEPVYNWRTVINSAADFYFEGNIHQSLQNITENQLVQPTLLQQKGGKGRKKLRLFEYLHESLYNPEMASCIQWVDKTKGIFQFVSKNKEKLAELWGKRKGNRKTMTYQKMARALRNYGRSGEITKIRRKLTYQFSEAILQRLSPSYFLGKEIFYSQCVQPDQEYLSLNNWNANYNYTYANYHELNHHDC
How it was run: as §1

[13] = target: ELF4 (Homo sapiens, UniProt Q99607 1-663)
How it was run: as §1

[14] = target: T9, ELK4 (Homo sapiens, UniProt P28324-2 1-405)
T9 sequence: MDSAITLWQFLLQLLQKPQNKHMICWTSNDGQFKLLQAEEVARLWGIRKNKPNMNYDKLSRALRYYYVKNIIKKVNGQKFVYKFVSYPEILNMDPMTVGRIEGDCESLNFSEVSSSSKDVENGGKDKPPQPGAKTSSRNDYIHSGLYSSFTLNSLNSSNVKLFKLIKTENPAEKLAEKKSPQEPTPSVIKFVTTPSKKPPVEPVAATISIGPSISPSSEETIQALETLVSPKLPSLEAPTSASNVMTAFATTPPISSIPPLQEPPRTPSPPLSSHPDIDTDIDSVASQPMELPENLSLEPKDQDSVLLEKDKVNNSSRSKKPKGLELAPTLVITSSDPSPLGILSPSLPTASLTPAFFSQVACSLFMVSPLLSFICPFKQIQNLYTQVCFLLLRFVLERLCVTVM
How it was run: as §1

[15] = target: T10, ETV2 (Homo sapiens, UniProt O00321 1-342)
T10 sequence: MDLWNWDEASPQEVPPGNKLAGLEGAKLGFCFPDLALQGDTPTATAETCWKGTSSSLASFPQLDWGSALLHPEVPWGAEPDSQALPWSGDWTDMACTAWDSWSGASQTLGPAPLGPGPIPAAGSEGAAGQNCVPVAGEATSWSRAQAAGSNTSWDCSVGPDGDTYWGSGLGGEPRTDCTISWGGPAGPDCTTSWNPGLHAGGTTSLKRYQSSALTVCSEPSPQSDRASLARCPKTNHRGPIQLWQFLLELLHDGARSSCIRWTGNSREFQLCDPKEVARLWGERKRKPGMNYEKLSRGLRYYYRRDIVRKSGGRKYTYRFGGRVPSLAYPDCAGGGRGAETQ
How it was run: as §1

[16] = target: T11, ELF3 (Homo sapiens, UniProt P78545 1-371)
T11 sequence: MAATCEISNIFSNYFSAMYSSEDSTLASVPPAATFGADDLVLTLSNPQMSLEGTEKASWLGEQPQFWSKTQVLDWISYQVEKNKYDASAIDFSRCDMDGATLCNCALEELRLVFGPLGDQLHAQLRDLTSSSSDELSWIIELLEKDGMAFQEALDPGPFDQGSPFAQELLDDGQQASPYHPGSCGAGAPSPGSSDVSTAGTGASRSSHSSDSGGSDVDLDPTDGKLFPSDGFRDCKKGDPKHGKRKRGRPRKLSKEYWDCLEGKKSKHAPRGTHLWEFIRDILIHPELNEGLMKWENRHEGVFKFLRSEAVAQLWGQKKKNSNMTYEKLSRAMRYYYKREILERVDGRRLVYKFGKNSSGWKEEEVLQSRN
How it was run: as §1

[17] = target: ETV1 (Homo sapiens, UniProt P50549 1-477)
How it was run: as §1

Sequence of SPIB (Q01892 whole entry): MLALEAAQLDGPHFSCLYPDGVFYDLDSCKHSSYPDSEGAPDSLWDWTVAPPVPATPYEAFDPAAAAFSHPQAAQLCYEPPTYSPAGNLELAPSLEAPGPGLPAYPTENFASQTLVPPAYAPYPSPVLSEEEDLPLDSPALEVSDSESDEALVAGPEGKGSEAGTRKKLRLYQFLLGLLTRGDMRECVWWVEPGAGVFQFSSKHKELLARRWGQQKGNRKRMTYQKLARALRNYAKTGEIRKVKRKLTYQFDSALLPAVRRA
Sequence of ELF4 (Q99607 whole entry): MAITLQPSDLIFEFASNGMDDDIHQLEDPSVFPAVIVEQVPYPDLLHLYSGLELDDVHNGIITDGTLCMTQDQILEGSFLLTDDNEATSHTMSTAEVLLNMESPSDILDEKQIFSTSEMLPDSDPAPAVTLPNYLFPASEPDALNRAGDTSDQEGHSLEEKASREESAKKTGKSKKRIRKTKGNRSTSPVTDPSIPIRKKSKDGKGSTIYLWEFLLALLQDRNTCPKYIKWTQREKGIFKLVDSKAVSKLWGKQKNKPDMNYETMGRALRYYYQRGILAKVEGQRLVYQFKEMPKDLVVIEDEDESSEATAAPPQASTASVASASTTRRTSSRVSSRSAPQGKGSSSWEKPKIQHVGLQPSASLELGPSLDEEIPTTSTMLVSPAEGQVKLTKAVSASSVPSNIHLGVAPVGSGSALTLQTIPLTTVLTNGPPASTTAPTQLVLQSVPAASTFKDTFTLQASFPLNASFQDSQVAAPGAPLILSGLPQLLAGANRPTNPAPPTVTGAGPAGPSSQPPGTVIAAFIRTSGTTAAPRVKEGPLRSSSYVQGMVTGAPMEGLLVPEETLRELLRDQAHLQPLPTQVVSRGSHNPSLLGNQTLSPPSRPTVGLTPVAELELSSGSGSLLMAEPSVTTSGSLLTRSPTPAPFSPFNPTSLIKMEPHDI
Sequence of ETV1 (P50549 whole entry): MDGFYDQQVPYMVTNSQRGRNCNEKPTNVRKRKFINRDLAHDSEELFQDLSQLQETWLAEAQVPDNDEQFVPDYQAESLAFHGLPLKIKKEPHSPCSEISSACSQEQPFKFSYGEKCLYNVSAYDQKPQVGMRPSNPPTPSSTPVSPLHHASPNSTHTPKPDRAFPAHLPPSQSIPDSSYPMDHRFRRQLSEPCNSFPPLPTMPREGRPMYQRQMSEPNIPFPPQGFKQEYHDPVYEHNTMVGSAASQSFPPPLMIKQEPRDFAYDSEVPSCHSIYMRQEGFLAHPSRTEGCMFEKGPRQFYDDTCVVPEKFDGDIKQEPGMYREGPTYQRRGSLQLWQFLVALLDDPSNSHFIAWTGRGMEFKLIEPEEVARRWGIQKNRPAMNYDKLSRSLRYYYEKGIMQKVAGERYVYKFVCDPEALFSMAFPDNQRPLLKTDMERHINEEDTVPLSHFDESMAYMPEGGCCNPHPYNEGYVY
Sequence of ELF1 (P32519 whole entry): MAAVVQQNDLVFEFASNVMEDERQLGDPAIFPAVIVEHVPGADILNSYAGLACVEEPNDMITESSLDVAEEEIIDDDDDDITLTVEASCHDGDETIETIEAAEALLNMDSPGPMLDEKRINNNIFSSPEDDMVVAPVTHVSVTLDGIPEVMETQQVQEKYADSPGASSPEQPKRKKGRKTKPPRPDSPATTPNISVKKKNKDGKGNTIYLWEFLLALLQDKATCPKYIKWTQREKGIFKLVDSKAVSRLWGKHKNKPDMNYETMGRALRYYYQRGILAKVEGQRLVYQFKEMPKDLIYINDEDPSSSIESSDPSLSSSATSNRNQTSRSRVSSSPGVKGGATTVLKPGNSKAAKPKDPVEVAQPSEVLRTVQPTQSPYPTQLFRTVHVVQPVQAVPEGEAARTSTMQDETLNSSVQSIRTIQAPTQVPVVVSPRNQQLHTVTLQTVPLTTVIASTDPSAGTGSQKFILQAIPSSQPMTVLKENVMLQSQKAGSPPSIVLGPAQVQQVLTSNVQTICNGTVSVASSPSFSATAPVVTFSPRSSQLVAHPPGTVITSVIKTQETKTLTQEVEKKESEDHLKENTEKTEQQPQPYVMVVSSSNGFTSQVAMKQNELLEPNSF
Sequence of ETV5 (P41161 whole entry): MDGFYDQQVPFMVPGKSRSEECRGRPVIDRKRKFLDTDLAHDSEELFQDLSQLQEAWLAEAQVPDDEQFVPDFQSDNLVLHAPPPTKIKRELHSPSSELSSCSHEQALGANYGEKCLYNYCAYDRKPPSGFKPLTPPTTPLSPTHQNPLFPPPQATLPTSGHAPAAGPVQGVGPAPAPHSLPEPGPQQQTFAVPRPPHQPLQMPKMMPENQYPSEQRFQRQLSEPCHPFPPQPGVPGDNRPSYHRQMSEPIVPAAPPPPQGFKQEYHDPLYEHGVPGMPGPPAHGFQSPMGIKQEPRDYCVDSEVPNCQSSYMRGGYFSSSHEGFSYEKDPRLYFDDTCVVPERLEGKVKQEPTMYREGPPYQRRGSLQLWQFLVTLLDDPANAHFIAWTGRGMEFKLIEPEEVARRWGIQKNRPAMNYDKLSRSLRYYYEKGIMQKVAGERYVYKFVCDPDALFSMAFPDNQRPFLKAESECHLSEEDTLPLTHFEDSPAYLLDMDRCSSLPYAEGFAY

Sequence | binding signal [1] | binding signal [2] | binding signal [3] | binding signal [4] | binding signal [5] | binding signal [6] | binding signal [7] | binding signal [8] | binding signal [9] | binding signal [10] | binding signal [11] | binding signal [12] | binding signal [13] | binding signal [14] | binding signal [15] | binding signal [16] | binding signal [17]
GTACAA | 1.05 fold enrichment (6-mer frequency, TF over GST control) | 1.08 fold enrichment (6-mer frequency, TF over GST control) | 1.01 fold enrichment (6-mer frequency, TF over GST control) | 1.11 fold enrichment (6-mer frequency, TF over GST control) | 1.11 fold enrichment (6-mer frequency, TF over GST control) | 1.26 fold enrichment (6-mer frequency, TF over GST control) | 1.06 fold enrichment (6-mer frequency, TF over GST control) | 1.04 fold enrichment (6-mer frequency, TF over GST control) | 1.02 fold enrichment (6-mer frequency, TF over GST control) | 1.11 fold enrichment (6-mer frequency, TF over GST control) | 1.08 fold enrichment (6-mer frequency, TF over GST control) | 1.12 fold enrichment (6-mer frequency, TF over GST control) | 1.09 fold enrichment (6-mer frequency, TF over GST control) | 1.18 fold enrichment (6-mer frequency, TF over GST control) | 1.19 fold enrichment (6-mer frequency, TF over GST control) | 1.08 fold enrichment (6-mer frequency, TF over GST control) | 1.09 fold enrichment (6-mer frequency, TF over GST control)
TGCACG | 1.12 fold enrichment (6-mer frequency, TF over GST control) | 1.06 fold enrichment (6-mer frequency, TF over GST control) | 1.18 fold enrichment (6-mer frequency, TF over GST control) | 1.03 fold enrichment (6-mer frequency, TF over GST control) | 1.16 fold enrichment (6-mer frequency, TF over GST control) | 1.22 fold enrichment (6-mer frequency, TF over GST control) | 1.12 fold enrichment (6-mer frequency, TF over GST control) | 1.23 fold enrichment (6-mer frequency, TF over GST control) | 1.15 fold enrichment (6-mer frequency, TF over GST control) | 1.15 fold enrichment (6-mer frequency, TF over GST control) | 1.14 fold enrichment (6-mer frequency, TF over GST control) | 1.03 fold enrichment (6-mer frequency, TF over GST control) | 1.13 fold enrichment (6-mer frequency, TF over GST control) | 1.24 fold enrichment (6-mer frequency, TF over GST control) | 1.22 fold enrichment (6-mer frequency, TF over GST control) | 1.26 fold enrichment (6-mer frequency, TF over GST control) | 1.06 fold enrichment (6-mer frequency, TF over GST control)
GCCGAC | 1.19 fold enrichment (6-mer frequency, TF over GST control) | 1.23 fold enrichment (6-mer frequency, TF over GST control) | 1.21 fold enrichment (6-mer frequency, TF over GST control) | 1.17 fold enrichment (6-mer frequency, TF over GST control) | 1.1 fold enrichment (6-mer frequency, TF over GST control) | 1.05 fold enrichment (6-mer frequency, TF over GST control) | 1.05 fold enrichment (6-mer frequency, TF over GST control) | 1.18 fold enrichment (6-mer frequency, TF over GST control) | 1.15 fold enrichment (6-mer frequency, TF over GST control) | 1.14 fold enrichment (6-mer frequency, TF over GST control) | 1.02 fold enrichment (6-mer frequency, TF over GST control) | 1.34 fold enrichment (6-mer frequency, TF over GST control) | 1.08 fold enrichment (6-mer frequency, TF over GST control) | 1.15 fold enrichment (6-mer frequency, TF over GST control) | 1.15 fold enrichment (6-mer frequency, TF over GST control) | 1 fold enrichment (6-mer frequency, TF over GST control) | 1.04 fold enrichment (6-mer frequency, TF over GST control)
